# The full data set covers some 8,800 targets. This sample favours those with a hit. About 0.5% of all pairs of compound and target were hits. Unmarked numbers belong to inactive results.
# Key:
# Assay in all cases: log2 fold change, soluble protein after heating vs DMSO (PISA); higher = thermal stabilisation; K562 lysate, 10 uM; active = over 0.2 and 3.5 SD of the protein, either way, in both replicates (recomputed)
# [1] = compound: C=CC(=O)N1CCC[C@@H](n2nc(-c3ccc(Oc4ccccc4)cc3)c3c(N)ncnc32)C1 [ibrutinib]
# How it was run: (§1)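 To prepare the extract, K562 pellets were dounce-homogenised in PBS pH 7.4 with 1 mM MgCl2, giving crude material at 1 mg/mL protein. This was treated with 10 μM compound for 30 min, then heated in aliquots for 3 min over 48°C-58°C before pooling and addition of NP-40 to 0.5% at 4°C. Centrifugation at 21,000xg for 90 min left soluble protein in the supernatant, which TMTpro 16plex LC-MS/MS quantified with equalised channel sums. Results are log-two fold changes in thermal stability compared with solvent controls, from duplicates.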
# [2] = compound: CC(=O)c1cnc2ccc(-c3cc(Cl)c(O)c(Cl)c3)nc2c1N[C@H]1CC[C@H](CN(C)C)CC1
# How it was run: as §1
# [3] = compound: CC1=C(C=C(C=C1)NC(=O)C2=CC(=CC=C2)C(C)(C)C#N)NC3=CC4=C(C=C3)N=CN(C4=O)C
# How it was run: as §1
# [4] = compound: CC1=CC=C(C=C1)SC2=C3C=C(SC3=CN=C2)C(=O)N
# How it was run: as §1
# [5] = compound: CCCS(=O)(=O)Nc1ccc(F)c(C(=O)c2c[nH]c3ncc(Cl)cc23)c1F
# How it was run: as §1
# [6] = compound: CCN(CCCOc1ccc2c(Nc3cc(CC(=O)Nc4cccc(F)c4)[nH]n3)ncnc2c1)CCOP(=O)(O)O [barasertib]
# How it was run: as §1
# [7] = compound: CC[C@@H]1C(=O)N(C)c2cnc(Nc3ccc(C(=O)N[C@H]4CC[C@H](N5CCN(CC6CC6)CC5)CC4)cc3OC)nc2N1C(C)C [volasertib]
# How it was run: as §1
# [8] = compound: CCn1cc(-c2ccnc3[nH]c(-c4cccc(CN(C)C)c4)cc23)c(-c2ccc(NC(=O)N(C)C)cc2)n1
# How it was run: as §1
# [9] = compound: CN1CCC(CNc2ccc3ncc(-c4cccc(OC(F)(F)F)c4)n3n2)CC1
# How it was run: as §1
# [10] = compound: CN1CCN(c2nc(C3=C(c4c[nH]c5ccccc45)C(=O)NC3=O)c3ccccc3n2)CC1 [sotrastaurin]
# How it was run: as §1
# [11] = compound: CC(C)(C)Cn1c(N)nc2ccc(-c3[nH]c(C(C)(C)C)nc3-c3ccc(F)cc3)nc21 [ralimetinib]
# How it was run: as §1
# [12] = compound: CC(C)(O)CC(=O)NCCn1ccc2ncnc(Nc3ccc(Oc4cccc(C(F)(F)F)c4)c(Cl)c3)c21
# How it was run: as §1
# [13] = compound: CC(C)C1=C2N=C(C=C(N2N=C1)NCC3=CC=CC=C3)NCCCCCCN
# How it was run: as §1
# [14] = compound: CC1=C(C(CC(=O)N1)C2=CC=C(C=C2)C(F)(F)F)C(=O)NC3=C(C=C4C(=C3)C=NN4)F
# How it was run: as §1
# [15] = compound: CC1=C(C2=C(C=C1)C(=O)C3=CC=CC=C3N2CCCN)C
# How it was run: as §1
# [16] = compound: CC1=C(C=C(C=C1)NC(=O)C2=CC(=CC=C2)N(C)C)NC(=O)C3=CC=C(C=C3)O
# How it was run: as §1
# [17] = compound: CCCS(=O)(=O)Nc1ccc(F)c(C(=O)c2c[nH]c3ncc(-c4ccc(Cl)cc4)cc23)c1F [vemurafenib]
# How it was run: as §1
# [18] = compound: CCn1c(C(=O)N(C2CC2)C2CC2)cc2c3c(ncn3C)c(Nc3cc(C)n(C)n3)nc21
# How it was run: as §1
# [19] = compound: CN1CCN(CCOc2cc(OC3CCOCC3)c3c(Nc4c(Cl)ccc5c4OCO5)ncnc3c2)CC1 [saracatinib]
# How it was run: as §1
# [20] = compound: CC[C@@H]1C(=O)N(C)c2cnc(Nc3ccc(C(=O)NC4CCN(C)CC4)cc3OC)nc2N1C1CCCC1
# How it was run: as §1
# Chain of UniProt O95271 (O95271 whole entry, looked up): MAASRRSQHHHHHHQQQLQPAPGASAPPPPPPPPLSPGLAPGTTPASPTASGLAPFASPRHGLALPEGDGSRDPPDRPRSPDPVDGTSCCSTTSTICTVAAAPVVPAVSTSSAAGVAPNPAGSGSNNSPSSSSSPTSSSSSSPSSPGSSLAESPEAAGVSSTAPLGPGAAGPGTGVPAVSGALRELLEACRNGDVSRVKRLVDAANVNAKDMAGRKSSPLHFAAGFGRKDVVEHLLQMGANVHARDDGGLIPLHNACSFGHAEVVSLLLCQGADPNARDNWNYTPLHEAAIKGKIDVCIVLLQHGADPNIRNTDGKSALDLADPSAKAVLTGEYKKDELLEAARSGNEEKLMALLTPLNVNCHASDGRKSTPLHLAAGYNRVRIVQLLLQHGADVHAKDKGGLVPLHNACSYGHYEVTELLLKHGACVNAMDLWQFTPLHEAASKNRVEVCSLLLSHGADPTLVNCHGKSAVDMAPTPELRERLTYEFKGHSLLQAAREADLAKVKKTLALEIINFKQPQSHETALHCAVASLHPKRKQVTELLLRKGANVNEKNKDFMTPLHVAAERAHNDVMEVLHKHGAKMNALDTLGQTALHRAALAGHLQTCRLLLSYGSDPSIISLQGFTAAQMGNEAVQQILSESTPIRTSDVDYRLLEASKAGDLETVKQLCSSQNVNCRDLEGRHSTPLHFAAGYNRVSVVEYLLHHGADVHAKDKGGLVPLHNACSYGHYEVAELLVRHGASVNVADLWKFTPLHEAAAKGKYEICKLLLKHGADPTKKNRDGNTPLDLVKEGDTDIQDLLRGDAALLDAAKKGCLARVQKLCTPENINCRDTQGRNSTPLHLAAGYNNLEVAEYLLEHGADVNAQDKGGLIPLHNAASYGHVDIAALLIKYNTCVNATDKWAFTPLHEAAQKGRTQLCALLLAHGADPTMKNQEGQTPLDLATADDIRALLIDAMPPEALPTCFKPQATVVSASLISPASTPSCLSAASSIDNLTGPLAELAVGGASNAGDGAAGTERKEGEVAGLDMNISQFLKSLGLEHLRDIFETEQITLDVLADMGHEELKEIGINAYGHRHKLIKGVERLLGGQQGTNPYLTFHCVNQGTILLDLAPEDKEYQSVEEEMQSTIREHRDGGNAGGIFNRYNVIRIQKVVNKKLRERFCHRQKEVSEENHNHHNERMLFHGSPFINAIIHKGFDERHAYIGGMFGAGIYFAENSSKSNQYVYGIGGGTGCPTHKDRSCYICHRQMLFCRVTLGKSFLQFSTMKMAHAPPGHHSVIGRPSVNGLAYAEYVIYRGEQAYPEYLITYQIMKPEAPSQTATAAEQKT
# Chain of UniProt Q8NDZ6 (Q8NDZ6 whole entry, looked up): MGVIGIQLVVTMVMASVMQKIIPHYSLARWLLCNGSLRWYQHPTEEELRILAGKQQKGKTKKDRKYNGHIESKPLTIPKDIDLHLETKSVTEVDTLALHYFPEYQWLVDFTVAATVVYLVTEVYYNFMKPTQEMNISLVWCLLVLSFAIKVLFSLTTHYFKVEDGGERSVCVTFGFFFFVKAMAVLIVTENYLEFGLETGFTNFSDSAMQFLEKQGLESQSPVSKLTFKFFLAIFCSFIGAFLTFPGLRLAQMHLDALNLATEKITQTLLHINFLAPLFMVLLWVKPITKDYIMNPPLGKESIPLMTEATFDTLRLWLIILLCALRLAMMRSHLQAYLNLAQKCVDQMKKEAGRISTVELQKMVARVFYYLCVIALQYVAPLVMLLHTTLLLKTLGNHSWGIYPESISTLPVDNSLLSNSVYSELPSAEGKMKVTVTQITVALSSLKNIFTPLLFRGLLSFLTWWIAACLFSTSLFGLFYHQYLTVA
# Chain of UniProt Q9P0S9 (Q9P0S9 whole entry, looked up): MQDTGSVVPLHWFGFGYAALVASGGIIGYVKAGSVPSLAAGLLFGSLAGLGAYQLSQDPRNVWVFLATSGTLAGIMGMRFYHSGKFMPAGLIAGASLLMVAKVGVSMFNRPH
# Chain of UniProt P10646 (P10646 whole entry, looked up): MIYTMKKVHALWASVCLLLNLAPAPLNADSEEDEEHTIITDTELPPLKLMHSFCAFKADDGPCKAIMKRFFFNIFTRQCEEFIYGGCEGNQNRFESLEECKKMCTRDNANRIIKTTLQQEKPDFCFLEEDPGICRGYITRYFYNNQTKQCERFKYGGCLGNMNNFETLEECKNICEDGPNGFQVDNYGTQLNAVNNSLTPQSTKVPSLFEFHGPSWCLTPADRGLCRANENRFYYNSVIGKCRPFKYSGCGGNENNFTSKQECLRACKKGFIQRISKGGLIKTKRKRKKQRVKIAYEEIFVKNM
# Chain of UniProt A6NHL2 (A6NHL2 whole entry, looked up): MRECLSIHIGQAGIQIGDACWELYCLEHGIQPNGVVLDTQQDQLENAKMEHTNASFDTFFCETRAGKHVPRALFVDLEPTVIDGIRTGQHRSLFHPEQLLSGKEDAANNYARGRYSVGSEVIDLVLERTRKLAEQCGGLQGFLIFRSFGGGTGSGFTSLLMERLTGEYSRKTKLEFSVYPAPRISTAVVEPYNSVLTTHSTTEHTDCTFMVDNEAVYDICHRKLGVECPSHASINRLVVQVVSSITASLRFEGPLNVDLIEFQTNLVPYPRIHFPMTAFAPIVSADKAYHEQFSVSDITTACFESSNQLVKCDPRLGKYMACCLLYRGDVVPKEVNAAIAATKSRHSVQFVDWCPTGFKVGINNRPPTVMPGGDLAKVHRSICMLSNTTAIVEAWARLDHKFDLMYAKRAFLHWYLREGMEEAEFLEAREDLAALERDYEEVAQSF
# Chain of UniProt Q6PGP7 (Q6PGP7 whole entry, looked up): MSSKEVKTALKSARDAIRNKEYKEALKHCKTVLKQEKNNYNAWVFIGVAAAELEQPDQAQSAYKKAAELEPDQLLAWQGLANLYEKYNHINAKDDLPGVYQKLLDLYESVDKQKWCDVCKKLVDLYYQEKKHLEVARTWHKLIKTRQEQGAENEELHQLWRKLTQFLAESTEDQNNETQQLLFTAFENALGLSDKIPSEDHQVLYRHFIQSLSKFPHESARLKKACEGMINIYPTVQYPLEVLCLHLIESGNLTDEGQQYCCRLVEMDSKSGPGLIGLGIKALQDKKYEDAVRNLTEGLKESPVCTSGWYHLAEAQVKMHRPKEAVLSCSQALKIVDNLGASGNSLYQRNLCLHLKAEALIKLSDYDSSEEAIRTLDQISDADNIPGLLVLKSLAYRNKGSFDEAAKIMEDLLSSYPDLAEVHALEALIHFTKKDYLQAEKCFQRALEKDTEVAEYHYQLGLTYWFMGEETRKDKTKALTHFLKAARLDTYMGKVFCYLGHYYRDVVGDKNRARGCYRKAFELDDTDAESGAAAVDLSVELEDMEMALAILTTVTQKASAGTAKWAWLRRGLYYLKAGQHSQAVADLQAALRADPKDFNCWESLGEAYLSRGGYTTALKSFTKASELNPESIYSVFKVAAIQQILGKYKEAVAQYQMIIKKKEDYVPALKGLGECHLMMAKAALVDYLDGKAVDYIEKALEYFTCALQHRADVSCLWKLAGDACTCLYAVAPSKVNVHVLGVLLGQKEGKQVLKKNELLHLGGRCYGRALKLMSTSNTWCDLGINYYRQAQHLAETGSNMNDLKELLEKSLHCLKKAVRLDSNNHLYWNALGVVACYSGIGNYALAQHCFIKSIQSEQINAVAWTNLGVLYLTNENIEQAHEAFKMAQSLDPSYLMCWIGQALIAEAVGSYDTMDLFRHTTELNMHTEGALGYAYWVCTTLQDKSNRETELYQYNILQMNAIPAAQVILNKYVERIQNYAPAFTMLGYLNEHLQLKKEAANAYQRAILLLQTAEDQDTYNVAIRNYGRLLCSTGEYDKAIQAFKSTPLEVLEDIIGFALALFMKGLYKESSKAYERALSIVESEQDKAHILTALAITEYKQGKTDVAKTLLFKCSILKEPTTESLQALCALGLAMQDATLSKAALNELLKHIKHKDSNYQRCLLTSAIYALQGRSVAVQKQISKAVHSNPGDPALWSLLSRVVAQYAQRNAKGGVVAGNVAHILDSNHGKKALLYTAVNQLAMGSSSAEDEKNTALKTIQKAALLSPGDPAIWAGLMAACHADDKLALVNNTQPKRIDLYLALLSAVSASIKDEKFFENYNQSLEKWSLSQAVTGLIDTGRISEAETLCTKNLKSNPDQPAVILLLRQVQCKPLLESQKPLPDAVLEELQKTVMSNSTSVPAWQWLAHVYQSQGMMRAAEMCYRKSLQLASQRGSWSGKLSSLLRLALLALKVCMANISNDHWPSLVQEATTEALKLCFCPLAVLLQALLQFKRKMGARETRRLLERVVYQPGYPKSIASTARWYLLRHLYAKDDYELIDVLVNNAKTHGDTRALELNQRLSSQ
# Chain of UniProt Q9H6P5 (Q9H6P5 whole entry, looked up): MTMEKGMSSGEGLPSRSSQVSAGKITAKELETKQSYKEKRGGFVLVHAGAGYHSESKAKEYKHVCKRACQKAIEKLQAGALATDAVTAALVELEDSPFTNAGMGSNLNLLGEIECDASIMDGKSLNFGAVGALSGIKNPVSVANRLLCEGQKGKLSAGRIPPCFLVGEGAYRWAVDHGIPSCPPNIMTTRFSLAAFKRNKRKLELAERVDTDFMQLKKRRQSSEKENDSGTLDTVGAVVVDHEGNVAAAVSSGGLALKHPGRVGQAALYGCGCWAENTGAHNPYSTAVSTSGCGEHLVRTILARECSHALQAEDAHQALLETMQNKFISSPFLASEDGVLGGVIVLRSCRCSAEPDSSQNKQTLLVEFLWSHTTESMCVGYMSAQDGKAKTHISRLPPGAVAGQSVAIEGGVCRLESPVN
# Chain of UniProt Q01664 (Q01664 whole entry, looked up): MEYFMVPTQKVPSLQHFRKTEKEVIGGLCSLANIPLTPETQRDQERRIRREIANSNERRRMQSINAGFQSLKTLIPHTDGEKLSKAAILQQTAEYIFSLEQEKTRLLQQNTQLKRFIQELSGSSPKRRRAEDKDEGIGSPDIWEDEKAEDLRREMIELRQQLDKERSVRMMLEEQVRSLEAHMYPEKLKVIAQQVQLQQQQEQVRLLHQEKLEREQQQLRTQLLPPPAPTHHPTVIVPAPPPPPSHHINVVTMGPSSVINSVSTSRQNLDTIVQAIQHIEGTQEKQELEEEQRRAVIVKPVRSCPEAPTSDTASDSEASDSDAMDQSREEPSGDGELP
Target,log2 fold change [1],log2 fold change [2],log2 fold change [3],log2 fold change [4],log2 fold change [5],log2 fold change [6],log2 fold change [7],log2 fold change [8],log2 fold change [9],log2 fold change [10],log2 fold change [11],log2 fold change [12],log2 fold change [13],log2 fold change [14],log2 fold change [15],log2 fold change [16],log2 fold change [17],log2 fold change [18],log2 fold change [19],log2 fold change [20]
TENM4 (UniProt Q6N022),-0.043,0.035,0.162,-0.109,-0.205,0.104,-0.069,0.534 (active),-0.257,0,–,–,–,–,–,–,–,–,–,–
TTC37 (UniProt Q6PGP7),0.012,0.047,0.154,-0.15,-0.068,0.018,0.011,–,–,-0.019,-0.024,0.012,-0.012,-0.019,-0.188,-0.043,0.053,0.045,0.013,–
TFAP4 (UniProt Q01664),0.057,0.141,0.058,0.07,0.021,0.072,-0.112,0.597,-0.189,0.007,0.004,-0.26,-0.109,0.046,–,0.038,0.105,0.129,–,0.131
UCHL5 (UniProt Q5LJA9),0.009,0.078,0.012,0.01,-0.061,-0.01,0.03,0.019,0,0.007,-0.007,-0.113,0.044,–,0,0.035,-0.021,-0.108,0.023,-0.103
TCF20 (UniProt Q9UGU0),-0.025,0.128,-0.004,-0.166,-0.106,0.084,0.006,-0.02,-0.031,0.086,–,–,-0.317,–,-0.212,–,–,–,0.038,–
TFPI (UniProt P10646),0.024,0.035,0.021,0.073,0.005,0.015,0.016,0.689 (active),-0.321,0.167,0.046,-0.003,-0.011,-0.042,–,-0.027,-0.079,0.093,–,-0.019
TUBAL3 (UniProt A6NHL2),0.002,-0.071,–,0.025,-0.024,-0.011,0.041,-0.413,0.284,–,0.056,-0.145,0.116,-0.009,-0.008,-0.119,0.084,-0.196,0.001,-0.122
TASP1 (UniProt Q9H6P5),0.005,0.04,0.009,0.067,0.028,0.13,-0.02,–,–,0.02,-0.073,-0.062,0.028,0.089,-0.114,-0.012,–,-0.047,-0.082,-0.082
TMEM161B (UniProt Q8NDZ6),-0.026,0.197,0.027,-0.012,-0.076,0.076,-0.055,0.055,-0.104,0.009,0,-0.224,-0.113,-0.005,–,0.108,-0.112,-0.028,–,-0.073
TFPT (UniProt P0C1Z6),0.046,0.1,–,-0.06,-0.019,0.148,0.015,–,–,–,–,–,-0.053,–,-0.145,–,–,–,0.005,–
TMEM14C (UniProt Q9P0S9),0.04,0.085,0.048,0.152,0.087,-0.038,0.045,–,–,0.06,0.129,-0.077,-0.135,-0.047,-0.146,0.007,0.027,-0.053,-0.088,0.129
TBC1D20 isoform 3 (UniProt Q96BZ9),0.078,-0.016,-0.171,-0.005,-0.069,0.438 (active),0.008,0.046,-0.033,-0.096,0.001,-0.14,-0.082,–,0.05,0.019,-0.088,0.059,-0.038,0.043
TNIK (UniProt C9J338),0.041,-0.076,0.16,-0.114,0.064,0.028,-0.011,-0.51,0.341,-0.026,–,–,0.025,–,-0.042,–,0.151,–,0.033,0.171
TNKS (UniProt O95271),–,0.038,0.004,0.124,0.124,–,-0.11,0.207,-0.092,0.021,-0.04,0.022,-0.045,-0.001,-0.076,0.006,-0.035,0.027,-0.007,0.055
TEDC1 (UniProt Q86SX3),–,-0.023,-0.018,-0.024,0.103,–,-0.041,–,–,-0.037,-0.049,-0.001,-0.066,0,-0.033,0.082,–,0.019,-0.02,0.106
TXNRD2 isoform 3 (UniProt Q9NNW7),–,–,–,–,–,–,–,–,–,–,-0.018,-0.323,-0.303,–,–,0.079,–,-0.081,–,–
TPM3 isoform 3 (UniProt P06753),–,0.066,-0.157,-0.032,0.011,–,0.036,-0.493,0.184,0.028,0.145,0.093,-0.125,–,0.005,0.012,-0.082,0.029,0.009,-0.187
